Screening data: PubChem BioAssay, NMMLSC
RGS4-Gao reg: modulates binding of RGS4 to human Galphao. AID 1415. binding response (% of control), % at 10 µM. P09471. actives 0.33% (n = 220,000). Multiplexed bead flow cytometry; actives lie on both sides; in the data active means binding response below about 49% or above about 150%; inactive means in between;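 further: fluorescent Galphao activated with aluminum fluoride binding bead-coupled RGS4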
Target sequence (P09471 whole entry, looked up): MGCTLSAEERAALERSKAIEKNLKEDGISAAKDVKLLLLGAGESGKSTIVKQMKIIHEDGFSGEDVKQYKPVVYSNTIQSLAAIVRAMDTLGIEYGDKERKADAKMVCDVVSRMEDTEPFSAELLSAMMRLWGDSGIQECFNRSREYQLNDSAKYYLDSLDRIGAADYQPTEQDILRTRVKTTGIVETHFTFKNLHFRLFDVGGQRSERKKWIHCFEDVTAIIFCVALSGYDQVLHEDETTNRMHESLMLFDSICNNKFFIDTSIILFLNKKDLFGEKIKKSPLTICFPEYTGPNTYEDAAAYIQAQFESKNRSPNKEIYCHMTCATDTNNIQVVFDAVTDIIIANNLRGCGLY
Avidin fluor: avidin bead compound fluorescence profile | Avidin beads, compound fluorescence 488/530 nm, flow cytometry; stronger effect = higher value | fluorescence (KMESF) at 10 µM | actives 0.38% (n = 220,000) | AID 1775; in the data active means fluorescence above about 47
RGS7-Gao: modulates binding of RGS7 to human Galphao. Multiplexed bead flow cytometry; actives lie on both sides. AID 1439. actives 0.35% (n = 220,000). binding response (% of control), % at 10 µM; in the data active means binding response below about 49% or above about 150%; inconclusive means no clear call, values can overlap the other calls; inactive means in between;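 further: fluorescent Galphao held in activated GDP-AlF4 state binding bead-coupled RGS7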
RGS8-Gao: modulates binding of RGS8 to human Galphao; P09471; multiplexed bead flow cytometry; actives lie on both sides; response (percent of control binding), % at 10 µM; actives 0.34% (n = 220,000); in the data active means response below about 60% or above about 140%; inactive means in between;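 further: Galphao activated as the GDP aluminium fluoride complex binding bead-coupled RGS8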
RGS16-Gao: regulators of human RGS16-Galphao interaction | actives 0.38% (n = 220,000) | bead-based flow cytometry RGS16-Galphao binding, fluorescence; actives lie on both sides | O15492+P09471 | binding response (% of control), % at 10 µM | AID 1441;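 further: Galphao activated by GDP with aluminum fluoride before binding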
GSH bead fluor: compound fluoresces at 488/530 nm on GSH beads; GSH beads flow cytometry, compound fluorescence 488/530 nm; stronger effect = higher value; fluorescence (KMESF) at 10 µM; actives 0.25% (n = 190,000); AID 1776; in the data active means fluorescence above about 89;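 further: glutathione beads carrying GST-tagged Bcl family fusion proteins plus one bare bead set; values are compound well signal with DMSO vehicle wells as background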
RGS4-Gao HTS: RGS4-Galphao interaction regulator (human). shares compounds with RGS16-Gao. multiplexed bead flow cytometry, RGS–Galpha-o binding. RGS4–Galpha-o binding response, % at 10 µM. actives 99% (n = 1,600);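 further: fluorescently labeled Galpha-o bound to GDP with aluminium fluoride binding biotinylated RGS beads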
Target sequence (P09471 whole entry, looked up): as above
Target sequence (P49798 whole entry, looked up): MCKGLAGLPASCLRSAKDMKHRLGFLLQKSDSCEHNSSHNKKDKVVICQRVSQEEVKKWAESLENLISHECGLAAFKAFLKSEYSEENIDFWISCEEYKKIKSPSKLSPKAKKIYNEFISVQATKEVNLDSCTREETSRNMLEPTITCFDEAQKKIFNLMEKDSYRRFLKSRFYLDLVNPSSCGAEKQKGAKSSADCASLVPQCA
Avidin counter: biotin-avidin bead binding disruption counter-screen | shares compounds with RGS16-Gao | streptavidin beads, fluorescein-biotin binding, flow cytometry | inhibition, % at 10 µM | 1,700 tested, under 10 active | AID 1783;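 active means inhibition above 50%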;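 further: median green fluorescence of gated singlet beads compared with DMSO control wells; 0% = DMSO wells and 100% = complete loss of bead fluorescence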
RGS8-Gao confirm: RGS8-Galphao interaction regulation, single point confirmation; AID 1836; bead-based flow cytometry RGS8-Galphao binding, fluorescence; actives lie on both sides; binding response (% of control), % at 10 µM; shares compounds with RGS16-Gao; actives 3% (n = 1,700); in the data active means binding response below about 72% or above about 130%; inactive means in between;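 further: Galphao activated as GDP AlF4 complex before binding bead RGS8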
RGS7-Gao single: RGS7-Galphao interaction regulation, single point confirmation; shares compounds with RGS16-Gao; bead-based flow cytometry RGS7-Galphao binding; actives lie on both sides; response (percent of control binding), % at 10 µM; actives 7.8% (n = 1,700); AID 1837; in the data active means response below about 75% or above about 130%; inactive means in between;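 further: fluorescent Galphao activated with GDP and aluminum fluoride binding bead-coupled RGS7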
RGS16-Gao single: confirmation of regulators of human RGS16-Galphao interaction; shares compounds with RGS16-Gao; bead-based flow cytometry, RGS16-Galphao binding; actives lie on both sides; response (% of control binding), % at 10 µM; actives 4% (n = 1,700); AID 1838; in the data active means response below about 74% or above about 130%; inactive means in between;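 further: Galphao activated as the GDP aluminium fluoride complex binding bead-coupled RGS16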
RGS4-Gao confirm: RGS4-Galphao interaction regulation, single point confirmation. shares compounds with RGS16-Gao. RGS4-Galphao binding, multiplexed bead flow cytometry; actives lie on both sides. binding response (% of control), % at 10 µM. actives 4% (n = 1,700). AID 1840; in the data active means binding response below about 74% or above about 130%; inactive means in between
RGS19-Gao conf: confirmation of regulators of human RGS19-Galphao interaction | shares compounds with RGS16-Gao | bead-based flow cytometry RGS19-Galphao binding; actives lie on both sides | response (percent of control binding), % at 10 µM | actives 5% (n = 1,700) | AID 1841; in the data active means response below about 50% or above about 160%; inactive means in between;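 further: 100% = no compound control and 0% = blank background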
* hit, by the source's call; ? = inconclusive; nt = no result given; [ ] = dose if it differs, or a comment. Compounds with a hit are over-represented: about 1.2% of the library has one in this group of screens. Unless noted, how the calls were made is not given here.

SMILES	RGS4-Gao reg	Avidin fluor	RGS7-Gao	RGS8-Gao	RGS16-Gao	GSH bead fluor	Avidin counter	RGS8-Gao confirm	RGS7-Gao single	RGS16-Gao single	RGS4-Gao confirm	RGS19-Gao conf	others
O=c1[nH]c(CN2CCOCC2)nc2ccccc12	94	19	93	95	99	13	nt	nt	nt	nt	nt	nt
CCN(CC)c1ccc(N=Cc2ccccc2[N+](=O)[O-])cc1	93	2	95	84	58	9	nt	nt	nt	nt	nt	nt
O=C1c2ccccc2C(=O)N1CCN1CCOCC1	92	233*	259*[activator]	99	120	20	nt	nt	nt	nt	nt	nt	RGS4-Gao HTS=92*
Cc1cccc(C)c1NC(=O)CSC(=O)c1sc2ccccc2c1Cl	-6.1*	-1	?	22*	-2.1*	nt	-1	99	97	97	100	92
CN(C)S(=O)(=O)c1cccc(-n2sc3ccccc3c2=O)c1	93	4	?	55*	17*	9	nt	nt	nt	nt	nt	nt	RGS4-Gao HTS=93*
COC(=O)c1ccccc1COn1c(=O)c[n+]([O-])c2ccccc21	231*[activator]	45	158*[activator]	91	187	19	0	101	100	99	103	96
O=C(NCc1ccccc1)C1CCC1	96	6	96	86	14*	12	0	98	95	97	98	97	RGS4-Gao HTS=96*
Cc1ccc(NC(=O)CSc2nc(C)c(Cc3ccccc3)c(=O)[nH]2)cc1	29*	1	22*	17*	15*	16	0	99	102	102	102	104
CN1CCN(Cc2oc(CO)cc(=O)c2O)CC1	99	4	98	99	98	15	nt	nt	nt	nt	nt	nt
O=C(COC(=O)c1ccc2[nH]c3c(c2c1)CCCC3)Nc1ccc(Cl)cc1Cl	107	2	103	124	182*[activator]	6	-1	102	98	101	100	99	RGS4-Gao HTS=107*
Cc1onc(-c2ccccc2)c1C(=O)N/N=C/C=C/c1ccccc1	101	6	?	101	104	nt	nt	nt	nt	nt	nt	nt
CCN1C(=O)/C(=C/N2CCc3ccccc3C2)SC1=S	nt	nt	nt	nt	nt	nt	2	99	99	99	97	102
CCCc1nc2c([nH]1)c(=O)n(C)c(=O)n2C	101	7	?	102	102	nt	nt	nt	nt	nt	nt	nt
COC(=O)c1cc(NC(=O)c2cccc(C(F)(F)F)c2)c(=O)oc1C	103	11	?	102	103	19	nt	nt	nt	nt	nt	nt
C=CCN1C(=O)/C(=C/c2ccc(OC(C)=O)c(OCC)c2[N+](=O)[O-])SC1=S	101	21	101	106	109	10	nt	nt	nt	nt	nt	nt
Cc1ccc(C)c(Sc2ccc(NC(=O)CCl)cc2)c1	115	14	116	135	299*[activator]	8	nt	nt	nt	nt	nt	nt	RGS4-Gao HTS=115*
O=C(NCc1ccc2c(c1)OCO2)c1cccc([N+](=O)[O-])c1	nt	nt	nt	nt	nt	19	2	101	100	103	101	96
CCOC(=O)c1cccc(NC(=O)CSc2nc3ccccc3c(=O)n2CCOC)c1	23*	0	13*	9.5*	-10	24	2	109	111	108	109	97
COc1ccccc1C(=O)C1CCCN(C(=O)c2ccccn2)C1 (stereo not drawn)	101	10	106	100	97	18	nt	nt	nt	nt	nt	nt
O=C(CCCCCN1C(=O)c2cccc3cccc(c23)C1=O)NCCO	102	6	111	102	104	18	nt	nt	nt	nt	nt	nt
CC(=O)Nc1nonc1-c1nc2ccccc2n1CCC#N	97	9	97	106	109	25	nt	nt	nt	nt	nt	nt
COc1ccc(-n2c(C)c([N+](=O)[O-])c3ccc(O)c(CN4CCCCC4)c32)cc1	25*	8	79	92	-307	10	0	101	108	100	103	84
O=C(CN1CCN(C(=O)c2ccco2)CC1)Nc1ccc2c(c1)OCCO2	122	223*	178*[activator]	99	108	36	0	97	94	95	99	98	RGS4-Gao HTS=122*
Cc1ccc([N+](=O)[O-])cc1NC(=O)Cc1ccc(F)cc1	nt	nt	nt	nt	nt	11	1	99	102	102	102	99
CCOc1cc(-c2nc(C)c(C(C)=O)n2O)ccc1OCC(=O)Nc1ccc(F)cc1	110	64*	158*[activator]	103	114	10	-1	93	90	92	101	77	RGS4-Gao HTS=110*
COCCNC(=O)c1cc(Sc2nnc(C)s2)nc2ccccc12	36*	2	?	60*	40	nt	-1	105	94	111	96	109
CC(=O)N1CCc2c(sc(NC(=O)CN3C(=O)c4ccccc4C3=O)c2C(N)=O)C1	146	6	157*[activator]	140	150	18	-1	105	112	106	109	97	RGS4-Gao HTS=146*
COc1c(C)cc(C(=O)C2CCCN(C(=O)c3ccc4cc[nH]c4c3)C2)cc1C (stereo not drawn)	112	2	116	108	110	14	nt	nt	nt	nt	nt	nt
O=C(c1ccco1)N(CCC(c1ccccc1)c1ccco1)Cc1ccco1 (stereo not drawn)	23*	-2	14*	12*	2.3*	20	2	105	91	100	93	85
Cc1ccc(NC(=O)C2CC(=O)N(Cc3ccccc3)C2)cc1S(=O)(=O)N1CCCCCC1 (stereo not drawn)	100	21	100	104	99	14	nt	nt	nt	nt	nt	nt
